Assay [1] can be described thus: A CellTox Green Cytotoxicity Assay to monitor cytotoxicity in HepG2 cells - 0 hour (AID 1224882). Also: nearly all actives have a fitted effect of over 35% in size. The essentials: (§1)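 Real-time, homogeneous cytotoxicity readout: dead-cell DNA staining by CellTox Green in HepG2 monolayers, fluorescence measured at timed intervals up to 40 h of continuous compound exposure.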
Assay [2] can be described thus: A CellTox Green Cytotoxicity Assay to monitor cytotoxicity in HEK293 cells - 8 hour (AID 1224884). Also: nearly all actives have a fitted effect of over 35% in size. The essentials: (§2)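 Cytotoxicity was tracked continuously in HEK293 cells by a DNA-binding dye excluded from viable cells. Compounds were transferred in DMSO 5 h after seeding; fluorescence was recorded at intervals up to 40 h.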
Assay [3] in a line: qHTS RealTime-Glo MT Cell Viability Assay in HepG2 cells - 16 hour (AID 1224885). Also: nearly all actives have a fitted effect of over 50% in size. Also: potency is read from the fitted curve at half-maximal effect. The method, boiled down: (§3)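 HepG2 cells (600/well) were dispensed with RealTime-Glo reagents, incubated 5 h at 37 °C, then treated with compounds in DMSO for up to 40 h. Nonlytic NanoLuc luminescence reflecting viable cells was read at each stated time point.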
For orientation: qHTS replaces the single test concentration by a dilution series.

A short description of assay [4]: qHTS RealTime-Glo MT Cell Viability Assay in HEK293 cells - 24 hour (AID 1224886). Also: nearly all actives have a fitted effect of over 50% in size. Also: potency is read from the fitted curve at half-maximal effect. The essentials: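 HEK293 cells seeded with NanoLuc/prosubstrate reagent, rested 5 h at 37 C, then dosed and kept at 37 C up to 40 h. Nonlytic real-time luminescence from viable cells read at 0, 8, 16, 24, 32 and 40 h.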
Assay [5] can be described thus: qHTS RealTime-Glo MT Cell Viability Assay in HEK293 cells - 8 hour (AID 1224887). Also: nearly all actives have a fitted effect of over 50% in size. Also: potency is read from the fitted curve at half-maximal effect. The essentials:
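Nonlytic bioluminescent viability monitoring. HEK293 at 600 cells/well with reagent; 5 h settle; compound transfer by pintool; plates held at 37 C and read at set time points.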

Assay [6] can be described thus: qHTS RealTime-Glo MT Cell Viability Assay in HepG2 cells - 0 hour (AID 1224889). Also: nearly all actives have a fitted effect of over 50% in size. The essentials:
as §3

The nature of assay [7]: A CellTox Green Cytotoxicity Assay to monitor cytotoxicity in HepG2 cells - 8 hour (AID 1224890). Also: nearly all actives have a fitted effect of over 45% in size. Also: potency is read from the fitted curve at half-maximal effect. The method, boiled down: as §1
The nature of assay [8]: A CellTox Green Cytotoxicity Assay to monitor cytotoxicity in HepG2 cells - 32 hour (AID 1224883). Also: nearly all actives have a fitted effect of over 50% in size. Also: potency is read from the fitted curve at half-maximal effect. The essentials: as §1
Assay [9] can be described thus: A CellTox Green Cytotoxicity Assay to monitor cytotoxicity in HEK293 cells - 16 hour (AID 1224888). Also: nearly all actives have a fitted effect of over 35% in size. Also: potency is read from the fitted curve at half-maximal effect. The essentials: as §2

The structures appear in SMILES notation. Records with an inconclusive call do not appear. Calls of active or inactive are those of the source. Calls follow the shape of the dose curve; as a rule, active = well fitted curve in the direction sought with a large enough effect in the repeat runs; inconclusive = weak or mixed curves; inactive = no such curve, though single readings can be large; an effect the other way counts as inactive or inconclusive.

Turning to `O=[N+]([O-])c1ccc(Cl)c(Cl)c1Cl`, the Potency entry in [1], in [2], in assay [3], in assay [4], in [5] and in [6] was “inactive” each time. In addition, the Potency result in assay [7] was “inactive”.

Consider `CC1=C2C[C@H]3[C@@H](CC=C4C[C@@H](O)CC[C@@]43C)[C@@H]2CC[C@]12O[C@@H]1C[C@H](C)CN[C@H]1[C@H]2C`, for which the Potency entry in assay [1], in assay [2], in [3], in [9] and in assay [7] was “inactive” throughout. Further, the results for the Potency in [8] and in assay [4] were 26.8 µM (active) and 16.9 µM (active), respectively.

With `CC[N+]1(CC)CCC(OC(=O)C(O)(c2ccccc2)c2ccccc2)C1` (stereo not drawn), the Potency result in assay [1], in [8], in assay [2], in assay [3], in assay [4] and in assay [5] was “inactive” throughout. In addition, the Potency result in assay [9], in assay [6] and in assay [7] was “inactive” in each case.

As for `O=C(Cl)c1ccccc1F`, the Potency entry in assay [1], in [8], in assay [2], in [3], in assay [4] and in assay [5] was “inactive” throughout. In addition, the Potency result in assay [9], in assay [6] and in [7] was “inactive” in each case.

With `Oc1cc(Cl)c(Cl)c(Cl)c1Cl`, the Potency entry in [1], in assay [2], in assay [3], in [9], in assay [6] and in assay [7] was “inactive” throughout. The Potency in assay [4] is 47.8 µM (active).

With `Oc1ccc2[nH]cc(CCCCN3CC=C(c4ccccc4)CC3)c2c1`, the Potency entry in assay [1], in [2], in assay [3], in assay [9], in [6] and in [7] was “inactive” each time. Besides, the Potency is 23.9 µM (active) in assay [8], 19 µM (active) in assay [4] and 8.49 µM (active) in assay [5].

For `CN(C)c1ccc(N)cc1`, the Potency entry in assay [1], in [8], in [2], in assay [9], in assay [6] and in [7] was “inactive” each time. In addition, the Potency is 42.6 µM (active) in assay [4] and 24 µM (active) in assay [5].

Turning to `CC(O)C(=O)[O][Hg][c]1ccccc1` (stereo not drawn), the Potency entry in assay [1] and in [6] was “inactive” throughout. Moreover, the Potency in assay [8] was 2.19 µM (active); in assay [3], 2.19 µM (active); in assay [4], 0.977 µM (active); in [5] it was 1.55 µM (active); in [9], 24.5 µM (active); in assay [7], 2.75 µM (active).

In the case of `C#CCC1=C(C)C(OC(=O)C2C(C=C(C)C)C2(C)C)CC1=O` (stereo not drawn), the Potency result in assay [1], in assay [2], in [3], in [9], in assay [6] and in assay [7] was “inactive” in each case.

Regarding `COP(=S)(OC)Oc1nc(Cl)c(Cl)cc1Cl`, the Potency result in assay [1], in assay [8], in [2], in assay [3], in assay [4] and in assay [9] was “inactive” each time. The Potency result in assay [6] and in assay [7] was “inactive” in each case.

For the compound `CN1C(=O)[C@@H](NC(=O)c2cc3ccccc3[nH]2)N=C(c2ccccc2)c2ccccc21`, the Potency entry in assay [1], in assay [8], in assay [2], in [4], in assay [5] and in assay [9] was “inactive” in each case. For the same compound, the Potency result in assay [6] and in [7] was “inactive” throughout.

`FC(F)C(F)(F)OCC(Cn1cncn1)c1ccc(Cl)cc1Cl` (stereo not drawn): the Potency entry in [1], in [2], in assay [9] and in assay [6] was “inactive” each time. The Potency in assay [8] was 48.7 µM (active); in assay [4] it was 21.7 µM (active).

Turning to `C1=CCC=C1`, the Potency result in assay [1], in [8], in assay [2], in assay [5], in assay [9] and in [6] was “inactive” in each case. Besides, the Potency entry in [7] is “inactive”.

In the case of `C=CCOC(=O)c1ccccc1N`, the Potency result in [1], in assay [8], in assay [2], in [3], in [4] and in assay [9] was “inactive” throughout. For the same compound, the Potency entry in assay [6] and in assay [7] was “inactive” each time.

`Nc1ccccc1-c1ccccc1`: the Potency entry in assay [1], in [8], in assay [2], in assay [3], in assay [4] and in assay [5] was “inactive” each time. The Potency entry in assay [9], in [6] and in assay [7] was “inactive” throughout.

In the case of `c1csc(-c2ccc(-c3cccs3)s2)c1`, the Potency entry in [1], in assay [8], in assay [2], in assay [3], in assay [4] and in [5] was “inactive” in each case. The Potency result in assay [9], in assay [6] and in assay [7] was “inactive” throughout.

For the compound `Nc1c(Cl)c(Cl)c(Cl)c(Cl)c1Cl`, the Potency entry in assay [2], in assay [3], in [4], in assay [5] and in [6] was “inactive” each time.

In the case of `CC(C)c1c(CN(C)C(C)Cc2ccccc2)n(C)n(-c2ccccc2)c1=O` (stereo not drawn), the Potency entry in [1], in assay [2], in assay [3], in assay [9] and in assay [7] was “inactive” in each case.

As for `CCCCC(CC)COC(=O)OOC(C)(C)C` (stereo not drawn), the Potency entry in [1], in assay [8], in assay [2], in assay [3], in [4] and in [9] was “inactive” each time. Moreover, the Potency result in assay [6] and in assay [7] was “inactive” throughout.
